# Assay results as given in PubChem BioAssay (NCI).
# About 79,000 compounds went through this panel and 15% of them were active in at least one assay; those are over-represented in the sample as a whole. Calls of active or inactive are those of the source. Cut-off read from the data, not from the text of the source: active = growth inhibition above about 70%; inactive = the rest.
# Experiment: NCI Yeast Anticancer Drug Screen. Data for the mlh1 strain (AID 171);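 note: 0% = growth of vehicle-treated control cultures of the same strain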
# Conditions: S. cerevisiae mlh1 strain growth inhibition, hits give high values
# Experimental: Growth inhibition of yeast strains with defined genetic alterations is measured as a screen for potential anti-cancer activity. Selected strains with alterations in DNA damage repair or cell cycle control were exposed to compounds and growth inhibition was measured relative to vehicle treated controls. The strain used in this assay is mlh1
Compound,growth inhibition (at 1.2 µM),growth inhibition (at 3.7 µM),growth inhibition (at 11.0 µM),growth inhibition (at 33.0 µM),growth inhibition (at 100.0 µM)
COC(=O)CC1CCc2c(ccc3ccccc23)C1(C)C(=O)OC (stereo not given),-5% (inactive),-2% (inactive),0% (inactive),14% (inactive),57% (inactive)
OC1(c2ccccc2)CCCc2ccc(Cl)cc21 (stereo not given),1% (inactive),3% (inactive),0% (inactive),30% (inactive),99% (active)
CCC(C)(C)c1ccc(Oc2cccc(C(=O)O)c2)cc1,1% (inactive),-1% (inactive),14% (inactive),31% (inactive),96% (active)
OC(/C=C/c1ccccc1)(Cc1cc(-c2ccccc2)n[nH]1)c1ccccc1 (stereo not given),10% (inactive),12% (inactive),12% (inactive),13% (inactive),14% (inactive)
CCOc1c(N=Nc2ccccc2OC)c(C)nn1C(=S)S,-3% (inactive),0% (inactive),4% (inactive),4% (inactive),65% (inactive)
O=C(NO)Nc1cc(Cl)cc(Cl)c1,4% (inactive),31% (inactive),99% (active),99% (active),97% (active)
CCOC(=O)C(Br)C(Br)c1ccccc1Cl (stereo not given),9% (inactive),23% (inactive),92% (active),99% (active),99% (active)
CC(C)(C)C1=CC(=CC=C2C=CN(CCCCCCCCCCCO)C=C2)C=C(C(C)(C)C)C1=O,-3% (inactive),0% (inactive),99% (active),99% (active),98% (active)
